# Assay outcomes (PubChem)
# Compounds with a hit are over-represented: about 11% of the library has one in this group of screens.
# JMJD2A Tudor: inhibitors of human JMJD2A Tudor domain | AlphaScreen JMJD2A-Tudor / H3K4me3 peptide binding | O75164 | hit rate 4.4% among 390,000 | Potency, µM (top dose mostly 114 µM), inactives show at the highest dose activity change, negative = inhibition, usual class: inhibitors; further: potency means the concentration at half of the fitted maximal effect; on the % scale 0 is the no-effect control and ±100 the full control effect; nearly all actives have a fitted effect of over 50% in size
# PI5P4K alpha inh: inhibitors of human PI5P4K alpha; hit rate 1.2% among 330,000; PI5P4Kalpha enzyme, ADP-Glo luminescence, 60 min; stronger effect = lower value; max response, %; active means max response of -50% or lower; inconclusive means between -30% and -50%; inactive means -30% or higher; further: value at the top dose of about 77 µM; on the % scale 0 is the no-effect control and ±100 the full control effect
#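 ADP-Glo luminescence end-point after a 60 min room-temperature kinase reaction. PI5P4Kalpha and substrate in HEPES pH 7.4 buffer with EGTA, 0.1% CHAPS and 5% DMSO; ATP at 5 microM final.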
# HP1b chromo inh: inhibitors of HP1-beta chromodomain binding to methylated histone tails | AlphaScreen HP1-beta / biotin-H3K9me3 peptide binding | P83916 | Potency, µM (titrated, usually from 114 µM), for the others: at the highest dose activity change, negative = inhibition, hits mostly inhibitors | hit rate 0.56% among 390,000; further: potency means the concentration at half of the fitted maximal effect; nearly all actives have a fitted effect of over 70% in size
#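 AlphaScreen: HP1-beta (50 nM) preformed 30 min with biotin-H3(1-18)K9me3 peptide (50 nM) in PBS pH 7.4, 0.01% Tween-20. Compound added for 30 min at RT, then streptavidin donor/nickel chelate acceptor beads (10 ug/mL) for 30 min.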
# BAZ2B block: inhibitors of human BAZ2B bromodomain; Potency, µM (series often up to 114 µM), inactives show at the highest dose activity change, negative = inhibition, most hits filed as inhibitors; AID 504333; hit rate 4.4% among 360,000; AlphaScreen BAZ2B-H3K14Ac peptide displacement; further: potency means the concentration at half of the fitted maximal effect; on the % scale 0 is the no-effect control and ±100 the full control effect; nearly all actives have a fitted effect of over 60% in size
#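 AlphaScreen displacement: compounds (up to 110uM) incubated 30 min at room temperature with a preformed 50 nM BAZ2B/50 nM biotinylated H3K14Ac peptide complex in PBS pH 7.4 with Tween-20. Donor and acceptor beads at 10 ug/mL final added, 20 min light-protected before reading.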
# L3MBTL1 block: L3MBTL1 (human) inhibition | hit rate 0.66% among 230,000 | Q9Y468 | AID 485360 | AlphaScreen L3MBTL1–H3K9me1 peptide binding | Potency, µM (doses to about 57.1 µM), without a hit: at the highest dose activity, negative = inhibition, most hits filed as inhibitors; further: potency means the concentration at half of the fitted maximal effect; on the % scale 0 is the no-effect control and ±100 the full control effect; nearly all actives have a fitted effect of over 60% in size
#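 Read-out is AlphaScreen signal from streptavidin donor and nickel chelate acceptor beads (10 ug/mL final each) bridging L3MBTL1 (50 nM) and biotinylated K9-monomethylated H3(1-15) peptide (75 nM), after 30 min compound exposure at room temperature.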
# G9a inh: G9a (human) methyltransferase inhibition; Q96KQ7; G9a H3K9 monomethylation, AlphaScreen, 2 h; Potency, µM (top dose mostly 102 µM), inactives show top-dose activity, negative = inhibition, usual class: inhibitors; hit rate 8.8% among 350,000; further: potency means the concentration at half of the fitted maximal effect; on the % scale 0 is the no-effect control and ±100 the full control effect; nearly all actives have a fitted effect of over 75% in size
#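 Chemiluminescent proximity detection of H3K9 monomethylation, read after 10 min bead incubation in the dark. Reaction: 20 nM G9a, 500 nM biotin-H3K9 peptide, 20 uM SAM cofactor, 2 h, room temperature, following 15 min enzyme-compound preincubation.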
# * marks the source's active call; other numbers are inactive results; ? = inconclusive; . = no result given; [ ] = another dose, or the depositor's remark. Unless noted, the call rests on the fitted dose curve; in most records, active means well fitted inhibition curve with a large enough effect; inconclusive means small, poorly fitted or top-dose-only effect; inactive means no such curve, though single readings can be large or run the other way.
SMILES,JMJD2A Tudor,PI5P4K alpha inh,HP1b chromo inh,BAZ2B block,L3MBTL1 block,G9a inh
Cc1ccc(Nc2ncccc2C(N)=O)cc1,-17%,2,28%,-8%,-5%,-8%
COc1ccc(Cl)cc1NC(=O)C1CCN(S(=O)(=O)c2ccc(F)cc2)CC1,-6%,.,16%,5%,.,-6%[59 µM]
C=CCOc1ccccc1CN1CCC(n2nccc2NC(=O)c2ccccc2)CC1,-14%,3,39%,-9%,.,-7%
CCOc1ccc(C(=O)CCC(=O)Nc2ncccc2O)cc1,-31%,?,13%,56µM*,-14%,1%[2.33 µM]
COc1ccccc1NC(=O)c1sc2nc3n(c(=O)c2c1C)N=C(c1cccc(Br)c1)CS3,-7%,.,23%,-1%,.,11%[59 µM]
Cc1ccc(CSc2nc3c(c(=O)[nH]c(=O)n3C)n2CCC(C)C)cc1,-14%,3,25%,15%,.,0%
O=C(Nc1ncccn1)c1ccc(C(F)(F)F)cc1,3%,-7,29%,-5%,-3%,1%
CCn1c(O)c(/C=C/C=C/C=Nc2ccccc2)sc1=S,?,-63*,?,?,-13%,14µM*
COC(=O)C1=C(C)N(CCc2ccccc2)C(=O)/C1=C\c1ccco1,40µM*,2,-59%,35µM*,?,32µM*
CSc1nc2ccc(NC(=O)c3ccc(=O)[nH]c3)cc2s1,-4%,8,-1%,-1%,.,50µM*
C=CCc1cc(F)c(S(=O)(=O)N2CCN(S(=O)(=O)c3ccc4c(c3)OCCO4)CC2)cc1F,-10%,.,.,.,.,.
CC1CCCN(c2nc(NCc3ccco3)nc(N)c2[N+](=O)[O-])C1 (stereo unspecified),?,12,?,50µM*,-2%,?
COc1ccc2c(/C=C/c3cc[n+](C)cc3)c[nH]c2c1,-18%,11,-10%,-8%,.,50µM*
COC(=O)c1ccccc1NC(=O)COC(=O)c1ccccc1N=Nc1ccc(N(C)C)cc1,32µM*,-3,?,8.9µM*,10µM*,8.9µM*
O=C(CSc1n[nH]c(-c2ccc(F)cc2)n1)NCc1ccccc1Cl,-13%,.,27%[57 µM],3%,.,-10%[59 µM]
Cc1oc(-c2ccccc2F)nc1CS(=O)(=O)CC(=O)N1CCN(c2ccc(Cl)cc2)CC1,?,.,2%,?,.,?
Cc1cccc(NS(=O)(=O)c2ccc3[nH]c(=O)cc(C(=O)OC(C)C(=O)Nc4ccc([N+](=O)[O-])cc4)c3c2)c1 (stereo unspecified),?,-8,2%,-36%,-20%,45µM*
CN(C)S(=O)(=O)c1cccc(CNCC2COc3ccccc3O2)c1 (stereo unspecified),18µM*,-6,50µM*,32µM*,.,9%
Cc1ccc(OCC(=O)NCC(=O)OCc2cc(=O)n3nc(C(C)C)sc3n2)cc1,-21%,.,?,-10%,.,16%[59 µM]
CCCOc1ccc(N2C(=O)CC(N3CCN(c4nc5ccccc5s4)CC3)C2=O)cc1 (stereo unspecified),-9%,-13,44%,28%,1%,45µM*
Clc1ccc(CSc2nnc(-c3ccccn3)n2Cc2ccco2)c(Cl)c1,?,.,20%,-5%,27%,50µM*
CCOc1ccc(CN2CCC(C(=O)N3CCN(c4ccccc4F)CC3)CC2)cc1OC,7.1µM*,-3,?,?,-3%,8.9µM*
Cc1cccc(OCC(=O)Nc2ccccc2N2CCCCC2)c1,67%,14,191%,52%,32%[11.4 µM],54%[59 µM]
CC(C)c1nn2c(=O)cc(COC(=O)c3ccccc3NC(=O)c3cccc(Cl)c3)nc2s1,5%,.,27%,-2%,.,14%[59 µM]
COc1ccc(C2/C(=C(\O)c3ccc4c(c3)OCCO4)C(=O)C(=O)N2CCCN(C)C)cc1 (stereo unspecified),-6%,4,24%,11%,-1%,?
